# Measured values published in PubChem BioAssay AID488977 (Johns Hopkins Ion Channel Center, 2010).
# In all, about 310,000 compounds went through this assay and about 1,500 (0.48%) were called active.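 Rule for the calls: active = initial fluorescence not abnormally high and integrated response B-score, plate-corrected, over 3 SD above library mean; inactive = the rest.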 The entries come from a sample that favours actives as a whole. More than one record can exist for a structure, and the calls need not agree.
# Target: High affinity choline transporter 1 (Homo sapiens) (UniProt Q9GZV3)
# Sequence (Q9GZV3 whole entry, looked up): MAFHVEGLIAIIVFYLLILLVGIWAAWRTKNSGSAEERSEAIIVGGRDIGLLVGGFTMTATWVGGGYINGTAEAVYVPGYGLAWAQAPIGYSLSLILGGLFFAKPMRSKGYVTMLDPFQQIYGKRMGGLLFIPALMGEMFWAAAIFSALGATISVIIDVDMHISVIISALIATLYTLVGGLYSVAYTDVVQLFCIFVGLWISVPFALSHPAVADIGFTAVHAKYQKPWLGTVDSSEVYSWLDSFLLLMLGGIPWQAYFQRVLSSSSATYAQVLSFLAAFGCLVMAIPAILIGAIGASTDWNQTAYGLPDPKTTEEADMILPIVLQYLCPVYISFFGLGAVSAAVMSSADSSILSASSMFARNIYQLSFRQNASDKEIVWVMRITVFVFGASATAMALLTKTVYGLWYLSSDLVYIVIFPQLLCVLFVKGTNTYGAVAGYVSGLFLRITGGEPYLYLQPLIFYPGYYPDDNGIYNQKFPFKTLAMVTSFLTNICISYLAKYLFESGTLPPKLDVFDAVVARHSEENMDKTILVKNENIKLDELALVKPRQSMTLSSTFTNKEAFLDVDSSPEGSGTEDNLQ
# Test: allosteric activators of human choline transporter – cell-based, membrane potential dye, choline EC20, primary screen (AID 488977)
# Conditions: CHT-expressing cells, at 10 µM, LV-AA mutant CHT in HEK293 cells; hits give high values
SMILES,B-score,outcome
CCCCn1c(N)c(N(CCC(C)C)C(=O)c2ccc(COc3ccccc3)o2)c(=O)[nH]c1=O,12.1 (active),
CCCCCC(=O)N1CCN(S(=O)(=O)c2ccc3c(c2)OCCCO3)CC1,inactive,
CC(OC(=O)C1CC(=O)N(Cc2ccccc2)C1)C(=O)Nc1ccccc1[N+](=O)[O-] (centres undefined),inactive,
Cc1c(CCOC(=O)CC23CC4CC(CC(C)(C4)C2)C3)sc[n+]1Cc1ccc([N+](=O)[O-])cc1,8.47 (active),
COc1cccc(CC2(CO)CCCN(Cc3ccc(OC(F)F)cc3)C2)c1 (centres undefined),inactive,
CCc1ccc(Nc2n[n+](-c3ccccc3)c(-c3cccc(Cl)c3Cl)s2)cc1,inactive,
COC(=O)c1c(C)[nH]c(C)c1-c1ccc([N+](=O)[O-])cc1,inactive,
CC(C)CC(COCc1ccc(Cl)cc1)N1CCN(C(=O)c2ccc(C(F)(F)F)cc2)CCC1=O (centres undefined),6.29 (active),
Cc1ccc(S(=O)(=O)N2CCC(C(=O)NCCC3=CCCCC3)CC2)cc1C,inactive,
COc1cc2nc(N3CCN(C(=O)[C@@H]4CCCO4)CC3)nc(N)c2cc1OC,8.15 (active),
Cn1c(=NC(=O)c2cnccn2)sc2ccccc21,7.8 (active),
Cc1cc2c(cc1C)[n+](C)cn2CC(O)COCC1CC=CCC1 (centres undefined),12.6 (active),
CCn1cc(C(=O)NCCO)c(=O)c2cc(F)c(N3CCN(C)CC3)cc21,inactive,
CN1CCN(c2nc3c(c(=O)[nH]c(=O)n3C)n2Cc2cccc3ccccc23)CC1,inactive,
CCOC(=O)N1CCN(C(=O)c2ccc(S(=O)(=O)Nc3cccc(C(F)(F)F)c3)cc2)CC1,inactive,
Nc1nonc1-n1nnc(C(=O)N/N=C/c2ccccc2O)c1CN1CCCC1,inactive,
OCCCNc1nc(-c2ccccc2)c2cc(Cl)ccc2n1,inactive,
Cc1ccc(C(=O)C[n+]2cc(-c3ccccc3)n3c2CCCCC3)cc1,7.44 (active),inactive
COC(=O)c1cc2nc(-c3ccccc3)cc(C(F)(F)F)n2n1,inactive,
CCCCCCn1cc(C(=O)O)c(=O)c2cc(F)c(N3CCCCC3)cc21,inactive,
CC(C)CC(CO)N1CCN(C(=O)c2ccc(Cl)cc2Cl)CCC1=O (centres undefined),inactive,
Cc1onc(-c2ccccc2Cl)c1C(=O)OCc1nnc(-c2ccccc2)o1,inactive,

SMILES,B-score,outcome
Nc1scc[n+]1Cc1cccc2cccnc12,6.75 (active),
Cc1ccc(C(=O)c2ccc(N3CCN(C)CC3)c([N+](=O)[O-])c2)cc1,6.4 (active),
COc1ccc(S(=O)(=O)N2CCCCC2)cc1NC(=O)C1CC(=O)N(c2ccc3c(c2)OCCO3)C1 (centres undefined),inactive,
CCCCN(CCCC)CC(O)Cn1c2ccccc2c(=O)c2ccccc21 (centres undefined),8.77 (active),
O=C(N/N=C/c1cc(Br)c(O)c([N+](=O)[O-])c1)C(O)(c1ccccc1)c1ccccc1,inactive,
Nc1ccccc1SC(C[N+](=O)[O-])c1ccccc1 (centres undefined),inactive,
O=[N+]([O-])c1ccc(N2CCN(S(=O)(=O)c3ccc4ccccc4c3)CC2)cc1NCc1ccco1,inactive,
CCCC(=O)Nc1ccc(Cl)c(NC(=O)c2ccc(Br)o2)c1,inactive,
O=C1c2ccccc2C(=O)c2c1cccc2N1CCN(Cc2ccccc2)CC1,inactive,
CN1CCN(c2cc3c(cc2F)c(=O)c(C(=O)O)cn3CCF)CC1,inactive,
CCOC(=O)CN(C)S(=O)(=O)c1ccc(-c2cc(C(=O)OC)sc2C(F)(F)F)cc1,inactive,
COc1ccc2nc(/N=C(\N)NC(=O)Nc3ccccc3)nc(C)c2c1,inactive,
CC(=O)Oc1ccc(-c2nc3c(C)cccc3c(=O)o2)cc1,inactive,
Cc1cc(OCC(=O)N(C)c2c(N)n(Cc3ccccc3)c(=O)[nH]c2=O)c(C(C)C)cc1Cl,inactive,
COc1cc(/C=N/NC(=O)c2cc(-c3ccccc3C)nc3ccccc23)cc(OC)c1O,inactive,
Cc1nc(/N=C(\N)NC(=O)NC2CCCCC2)nc2ccccc12,inactive,
CSc1ccc(/C=N\NC(=O)CC(=O)NC(C)C)cc1,inactive,
O=C(CCC1CCCCC1)Nc1cc(C(F)(F)F)ccc1N1CCOCC1,inactive,
CCN(CC)c1ccc(S(=O)(=O)N2CCCCC2)cc1NC(=O)C1=COCCO1,inactive,
COc1ccc(CCNC(=O)C(=O)NCC2CCCN2S(=O)(=O)c2cccs2)cc1OC (centres undefined),inactive,
COc1ccccc1CCC(=O)NNC(=O)c1ccncc1,inactive,
CCCCCCCNC(=O)C1(CC2CC(c3cccc(Br)c3)=NO2)CCN(C(=O)c2cc(OCC)c(OCC)c(OCC)c2)CC1 (centres undefined),inactive,

SMILES,B-score,outcome
Cn1c(=O)n(C)c2cc(C(=O)Nc3ccc(Br)cc3)ccc21,inactive,
CC1=CC(C)(C)N(C(=O)CSc2nnc(-c3ccccc3)o2)c2ccc(C)cc21,9.98 (active),
Cc1ccccc1N1CCN(CCCOc2ccc3c(C)cc(=O)oc3c2)CC1,inactive,
Cc1ccc(NC(=O)CSCC(=O)Nc2sccc2C#N)cc1,inactive,
CC(C)c1ccc(S(=O)(=O)N2CCN(C(=O)CN3C(=O)NC(C)(c4ccccc4)C3=O)CC2)cc1 (centres undefined),inactive,
Cc1cc(NC(=O)Nc2ccccc2)n(-c2ccccc2)n1,inactive,
COc1cc(OC)c(NC(=O)c2ccc(Br)o2)cc1Cl,inactive,
CN1CCN(C2Cc3ccc(Cl)cc3Sc3ccc(F)cc32)CC1 (centres undefined),inactive,
O=C(NCCCc1ccccc1)C(=O)NCC1OCCN1S(=O)(=O)c1ccccc1 (centres undefined),inactive,
Cc1c(CCOC(=O)c2cc([N+](=O)[O-])ccc2Cl)sc[n+]1CCCCS(=O)(=O)[O-],inactive,
CCCCn1c(N)c(N(CC(C)C)C(=O)c2ccc(Br)o2)c(=O)[nH]c1=O,inactive,
COc1cccc(N2CC(NC(=O)c3ccc4ccccc4c3)CC2=O)c1 (centres undefined),inactive,
c1ccc2c(C[n+]3csc4ccccc43)cccc2c1,inactive,
CCN1/C(=C/c2ccc3ccc(C)cc3[n+]2CC)Sc2ccccc21,7.76 (active),
CC1CCC2(CC1)NC(=O)N(CC(=O)c1ccc3c(c1)OCO3)C2=O (centres undefined),inactive,
CCOC(=O)c1cc2ccccc2n1CC(=O)c1ccccc1,inactive,
COc1ccc(C2CC(=O)Nc3cc(C)c(C)cc32)c(OC)c1OC (centres undefined),inactive,
Cc1cc(C)cc(NC(=O)COc2coc(CN3CCN(c4ccccc4)CC3)cc2=O)c1,inactive,
COc1ccc(-c2cc(C(=O)N/N=C/c3cccnc3)c3ccccc3n2)c(OC)c1,inactive,
O=C(Nc1ccc(C(=O)N2CCOCC2)cc1)Nc1cccc(C(F)(F)F)c1,inactive,
Cc1ccc(OCCCn2c(=O)oc3ccccc32)cc1,inactive,
CC1CCc2[nH]c3ccc(C(=O)N(C)CC(=O)Nc4cccc(F)c4)cc3c2C1 (centres undefined),inactive,

SMILES,B-score,outcome
CCN1CCN(c2c(Cl)cccc2NC(=O)c2ccc(Br)o2)CC1,8.41 (active),
OCc1ccc(-c2ccccc2)c(-c2ccccc2)c1,inactive,
Cc1ccc(Oc2nc(-c3ccccn3)nc3ccccc23)cc1,inactive,
CN(Cc1ccccc1F)C(=O)C(Cc1ccccc1)NC(=O)c1ccccc1 (centres undefined),inactive,
COc1cc(C(=O)N(C)Cc2cccc(OC)c2OC)ccc1OCC(=O)Nc1cccc(C(F)(F)F)c1,inactive,
c1ccc(Nc2nc(N3CCOCC3)c3ccccc3n2)cc1,inactive,
O=C(Nc1ncccc1O)c1ccc(S(=O)(=O)N2CCCCCC2)cc1,inactive,
CCN(CC(=O)Nc1c(F)cccc1F)C(=O)c1ccc(-c2ccccc2)cc1,inactive,
Cn1c(=NC(=O)CSCC(=O)N2CCCCC2)sc2ccccc21,inactive,
Cc1ccccc1C(=O)NCC(c1ccco1)N1CCc2ccccc21 (centres undefined),7.63 (active),
CCN1C(=O)[C@H]2[C@@H](c3ccc(SC4CCCCC4)c(OC)c3)N[C@@](Cc3ccccc3)(C(=O)OC)[C@H]2C1=O,inactive,
CCN1/C(=C\c2ccc3ccccc3[n+]2CC)Sc2cc(C)ccc21,inactive,
COC(=O)[C@]1(C)N[C@H](c2ccc(-c3ccc(Cl)c(Cl)c3)cc2)[C@@H]2C(=O)N(C)C(=O)[C@@H]21,inactive,
CC(C)(C)Nc1nc(-c2ccccn2)nc2ccccc12,6.37 (active),
CCN1C(=O)[C@H]2[C@@H](c3ccc(-c4ccc(OC)cc4)cc3)N[C@@](Cc3ccccc3)(C(=O)OC)[C@H]2C1=O,inactive,
Fc1ccccc1COc1cccc2cccnc12,inactive,
Cc1ccc(NC(=O)c2cnc(SCC(=O)NCC3CCCO3)n(C)c2=O)cc1 (centres undefined),inactive,
Cc1cc(=O)oc2cc(OCCC[n+]3ccccc3)ccc12,8.55 (active),
CCN1C(=NCCc2cccnc2)N[C@@H](c2ccccc2)[C@H](C(=O)OC)[C@H]1C,6.5 (active),
Cc1ccc(/C=C2\CCn3c2nc2cc(C(=O)O)ccc2c3=O)c(C)c1,inactive,
O=C1c2ccccc2C(=O)c2c1cccc2N1CCN(C/C=C/c2ccccc2)CC1,inactive,
COc1ccccc1C(=O)NC(CCSC)C(=O)N1CCN(C/C=C/c2ccccc2)CC1 (centres undefined),inactive,
